Assay results from PubChem BioAssay (NCI).
The panel holds about 83,000 compounds, 20% with a hit somewhere; the sample as a whole holds those more often.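 The test compound was applied at a single concentration to cells in 96-well plates for 48 hours, and percent growth was recorded.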 A number with no mark means an inactive call. The source made the active and inactive calls.

Test system: SNB-19 CNS
Experiment: NCI-60 one-dose screen, 48 h (100 = growth as untreated, 0 = no growth, -100 = all killed)
Details: 10 µM unless noted
Procedure: Growth inhibition of the SNB-19 human tumor cell line is measured as a screen for anti-cancer activity. Cells are grown in 96 well plates and exposed to the test compound for 48 hours. Compounds are tested at a single concentration, which is 10^-5 M for most compounds. The reported endpoint is percent growth (GI% or GIPRCNT), where numbers from 0 - 100% represent growth inhibition, and numbers from -100% - 0 represent cell death. For example, a value of 40 represents 60% growth inhibition. A value of 0 means no net growth occurred over the course of the experiment. A value of -40 indicates 40% of cells at the beginning of the experiment died by the end of the experiment. A value of -100 means all cells are dead at the end of the experiment.
NCI-60 Human Tumor Cell Lines Screen was performed using the standard one-dose NCI protocol, which is described in more detail at https://dtp.cancer.gov/discovery_development/nci-60/default.htm.
Compounds with GIPRCNT values below 10 were considered active. Activity score was based on GIPRCNT using the following formula: […]
Score is 0 for GIPRCNT values of 100 or above, 50 for GIPRCNT values of 0, and 100 for GIPRCNT values of -100.

SMILES	growth
CCOC(=O)C(CC(=O)O)=C(C(=O)OCC)C(=O)OCC	109%
Cc1nn(-c2nc3ccccc3[nH]2)c2c1C(c1ccc(OCC(N)=O)cc1)CC(=O)N2 (stereo not given)	103%
COc1cc(C(=O)Nc2ccc(-c3nc4ccccc4[nH]3)cc2)cc(OC)c1OC	53.8%
O=c1[nH]nnc2c1ncn2C1OC(CO)C(O)C1O (stereo not given)	105%
Clc1ncccc1Nc1ccc2nnc(-c3ccncc3)n2n1	102%
CCN1CCN(C(=S)SCC(=O)Nc2nc3ccc(C)cc3s2)CC1	102%
Cc1cc(Br)c(N)c(Br)c1	103%
CS(=O)(=O)Nc1ccc(C(=O)NC(C(=O)NO)c2ccc(-c3cccc(F)c3)cc2)cc1 (stereo not given)	45.2%
COC(=O)[C@H]1CCCN1C(=O)[C@H]1CCCN1C(=O)[C@H](Cc1c[nH]c2ccccc12)NC(=S)Nc1cc(C(F)(F)F)cc(C(F)(F)F)c1	51.3%
COc1ccc(OC)c(/C=C/C(=O)c2c(C)nc3ccccc3c2/C=C/c2ccccc2)c1	80.9%
CSc1nc2c(c(=O)n1C)N=C1c3ccccc3C(=O)C1C(c1ccccc1)N2 (stereo not given)	82.4%
O=C1C(Cl)=C(NCc2ccco2)C(=O)c2ccccc21	98.8%
CCC1=C[C@@H]2CN(C1)Cc1c([nH]c3ccccc13)[C@@](C(=O)OC)(c1cc3c(cc1OC)N(C)[C@H]1[C@@](O)(C(=O)OC)[C@H](OC(C)=O)[C@]4(CC)[C@@H]5C[C@@H]5CN5CC[C@]31[C@@H]54)C2	55.7%
CN(CCc1ccccc1)C(=S)N(C(=O)c1ccc([N+](=O)[O-])cc1)c1ccc(Cl)cc1	101%
CCOC(=O)c1cc2c(n1Cc1cc(OC)cc(OC)c1)-c1oncc1CCC2	28.5%
CC(=O)O[C@@H]1/C=C/C(=O)N[C@@H](C)CCC/C=C/[C@@H]2CCC[C@H]21	96.9%
O=c1c2cc(F)ccc2sc2c(NCCCNCCO)nc3ccc(Cl)cc3c12	76.5%
CC1=C(C(=O)OCC2CCN(C(=O)OC(C)(C)C)CC2)[C@@H](c2cccc(C#N)c2)C2=C(CC(C)(C)CC2=O)N1	43%
CCOC(=O)C1(C(=O)OCC)N=C(c2ccccc2)C=C1c1ccccc1	95.4%
Cc1ccc(NCCNCC(O)CO)c2c(=O)c3ccccc3sc12 (stereo not given)	26.3%

SMILES	growth
CCCCN1CCN(c2ccc3nc(-c4ccc5nc(-c6ccc(OC)c(OC)c6)[nH]c5c4)[nH]c3c2)CC1	0.577% (active)
COc1cc(NC(=O)CCSc2nc3ccccc3c(=O)n2CCc2ccccn2)cc(OC)c1OC	98.6%
CCCC(c1nnnn1C1CCCCC1)N1CCN(C(=O)c2ccco2)CC1 (stereo not given)	84.5%
COC(=O)c1c2c(c(C)[n+]([O-])c1C)C(=O)C=C(NCc1ccc(F)c(F)c1)C2=O	-67.2% (active)
CC1=C(C(=O)OCC2CCN(C(=O)OC(C)(C)C)CC2)[C@H](c2cccc(Br)c2)C2=C(CC(C)(C)CC2=O)N1	42.5%
COc1cc(C(=O)O/N=C(\N)Cc2cccc3ccccc23)cc(OC)c1OC	68.2%
NCCNc1nc2ccccc2c2c(=O)c3cc(F)cc(Cl)c3sc12	81.4%
COC(=O)C1=Nc2ccc(F)cc2/C1=C/c1sc(=S)[nH]c1O	30.4%
COc1cc(/C=C2\CCC/C(=C\c3cc(CN4CCOCC4)c(O)c(OC)c3)C2=O)cc(CN2CCOCC2)c1O	52.8%
COc1ccc(S(=O)(=O)N(Cc2ccc3c(n2)C=CC(C)(C)O3)C2CCC2)cc1OC	8.75% (active)
COc1ccc(Cn2c(Br)c3c(c2-c2cc(OC)c(OC)c(OC)c2)CCc2sc(NC(=O)c4ccc(OC)cc4)nc2-3)cc1	98.5%
Nc1ccc(-c2nn3c(CCC(=O)c4nc5ncccc5[nH]4)nnc3s2)c(O)c1	88.2%
COC(=O)/C(CCC=C(C)C)=C1\[C@@H](OC(C)=O)C[C@@]2(C)[C@H]1CC(=O)N[C@H]1[C@@]3(C)CCNC(=O)[C@@H](C)[C@@H]3CC[C@@]12C	98.6%
CCN1C(=O)N(CC)C2C1NN=c1s/c(=C3\C(=O)N(C(C)C)c4ccccc43)c(=O)n12 (stereo not given)	31.3%
O=c1oc2ccc(Br)cc2c(=O)n1-c1ccc(I)cc1F	18.4%
COc1ccc(C2C3=C(COC3=O)N(CCO)c3cc4c(cc32)CCC4)cc1 (stereo not given)	62.2%
CCCCc1c(CCC)c(=N)c2ccccc2n1C	111%
CCN1C(=O)N(c2ccccc2)C2Nn3c(s/c(=C4\C(=O)N(C(C)C)c5ccccc54)c3=O)=NC21 (stereo not given)	96%
O=C(Nc1ccc(Cl)cc1F)c1cc(F)ccc1O	22.8%
O=C(COc1cc(O)c2c(=O)cc(-c3ccccc3)oc2c1)Nc1ccccc1C(F)(F)F	45.2%
